Compounds without any hit were thinned out: in the full panel of roughly 79,000, 15% have a hit. Rule as the data show it: active = growth inhibition above about 70%; inactive = the rest.
Tests used:
[1] = NCI Yeast Anticancer Drug Screen. Data for the rad50 strain (AID 155);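 also: 0% = growth of vehicle-only cultures of the same strain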; conditions: S. cerevisiae rad50 strain growth inhibition; at 50.0 µM; hits give high values
Summary of the method: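 A DNA repair-deficient yeast mutant serves as the test organism; compound-induced growth inhibition is calculated against vehicle-treated cells.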

[2] = NCI Yeast Anticancer Drug Screen. Data for the mec2-1 strain (AID 157); conditions: S. cerevisiae mec2-1 strain, at 50.0 µM, hits give high values
Summary of the method: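 Vehicle-treated cultures served as reference for growth inhibition of compound-exposed mec2-1 yeast.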

[3] = NCI Yeast Anticancer Drug Screen. Data for the sgs1 mgt1 strain (AID 161);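 also: 0% = growth of cultures given vehicle only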; conditions: S. cerevisiae sgs1 mgt1 strain, at 50.0 µM, hits give high values
Summary of the method: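 Inhibition of yeast growth, normalised to vehicle-treated controls, is reported for a strain bearing genetic alterations in DNA damage repair.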

[4] = NCI Yeast Anticancer Drug Screen. Data for the cln2 rad14 strain (AID 165);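 also: 0% = growth equal to vehicle treated cultures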; conditions: S. cerevisiae cln2 rad14 strain, at 50.0 µM, hits give high values
Summary of the method: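 Each compound was tested on cln2 rad14 yeast. Inhibition of growth was calculated against vehicle-exposed controls.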

[5] = NCI Yeast Anticancer Drug Screen. Data for the bub3 strain (AID 167); conditions: S. cerevisiae bub3 mutant strain, at 50.0 µM, hits give high values
Summary of the method: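 Inhibition values come from growth of compound-treated mutant yeast normalised to vehicle-treated controls.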

[6] = NCI Yeast Anticancer Drug Screen. Data for the mlh1 rad18 strain (AID 175); conditions: S. cerevisiae mlh1 rad18 strain growth inhibition; at 50.0 µM; hits give high values
Summary of the method: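 Vehicle-treated cultures served as the reference for growth inhibition in a yeast strain carrying DNA damage repair alterations exposed to each compound.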

Measured: growth inhibition

COCC(Cl)/C(N)=N\S(=O)(=O)c1ccc(Cl)cc1 (stereo unspecified)
inactive: [1] 5.8% | [2] -17.4% | [3] 15.2% | [4] 14.8% | [5] 26.2% | [6] 4.95%

COc1ccc(S(=O)(=O)N2OC2c2ccccc2)cc1 (stereo unspecified)
inactive: [1] -22.2% | [2] 2.65% | [3] 14.7% | [4] 10% | [5] 1.65% | [6] -6%

Nc1nc(N)c2ncn(-c3ccc(Cl)cc3)c2n1
inactive: [1] -0.7% | [2] 14.2% | [3] 9.8% | [4] -21.4% | [5] -0.85% | [6] 8.4%

COc1ccc(CC(=O)OCCCl)cc1OC
inactive: [1] -17% | [2] -22.4% | [3] 3% | [4] -26.4% | [5] 44.1% | [6] -20.7%

COC(=O)/C=C\C1(CC(C)C)N=C(c2ccccc2)OC1=O (stereo unspecified)
inactive: [1] 14.9% | [2] 25.1% | [3] 15.8% | [4] 11.2% | [5] 36.1% | [6] 26.8%

C[n+]1cccc(/C=C/c2ccc3cccc(O)c3n2)c1
inactive: [1] 4% | [2] -3.75% | [3] -12.7% | [4] -2.65% | [5] -42.4% | [6] 8.35%

COc1cc(C[S+]2CCCC2)c(SC)cc1C[S+]1CCCC1
inactive: [1] 25.4% | [2] 50% | [3] 40.2% | [4] 27.5% | [5] 24.1% | [6] 23.1%

O=C1CCc2ccccc2-c2ccccc21
inactive: [1] 17.9% | [2] 5% | [3] -12.1% | [4] -32% | [5] -5.3% | [6] 5.4%

CCOC(=O)c1nnsc1NN
inactive: [1] 8.8% | [2] -7.45% | [3] -47.6% | [4] 0.95% | [5] -22.4% | [6] -4.1%

Cc1[nH]c(=O)c2oc3cc4ccccc4cc3c2c1C(=O)O
inactive: [1] -14.6% | [2] -29.9% | [3] -24.1% | [4] -44.1% | [5] -30.7% | [6] -19.1%

O=C(OCC1OC(n2ccc(=O)[nH]c2=O)C(F)C1OC(=O)c1ccccc1)c1ccccc1 (stereo unspecified)
inactive: [1] 24.1% | [2] 4.3% | [3] 8.6% | [4] 17.7% | [5] 7.15% | [6] 2.3%

CC1(C2(C)SCCS2)SCCS1
inactive: [1] 11.2% | [2] 2.9% | [3] -1% | [4] 11.2% | [5] -8.55% | [6] 10.5%

CC1=C(C)C(N(C)C)CS(=O)(=O)O1 (stereo unspecified)
inactive: [1] 6.35% | [2] -18.4% | [3] -0.7% | [4] -47% | [5] -11.2% | [6] -7.9%

CCc1cccc(C)c1NC(=S)NC(=O)c1ccccc1C(=O)NC(=S)Nc1c(C)cccc1CC
inactive: [1] 12.3% | [2] 7.7% | [3] 0.95% | [4] 20.9% | [5] 11.8% | [6] 20.4%

ClC(Cl)(Cl)C(=NNc1ccccc1)C(Cl)(Cl)Cl
inactive: [1] -0.1% | [2] 16.4% | [3] 30.4% | [4] 50.5% | [5] 30.6% | [6] 69.5%

COc1ccc(C(=O)N=C(N)n2nc(C)cc2C)cc1
inactive: [1] -37.8% | [2] -1.35% | [3] -1% | [4] -16.1% | [5] 31.9% | [6] -0.75%

Cc1c(NC(C)C)ccc(NC(C)C)c1C
inactive: [1] 35.3% | [2] 27.6% | [3] 26.3% | [4] 17% | [5] 25.2% | [6] 43.2%

CCOC(=O)/C(C#N)=C/Nc1c(C)n(C)n(-c2ccccc2)c1=O
inactive: [1] 0.95% | [2] 10.3% | [3] 6.75% | [4] 16.4% | [5] -0.85% | [6] 13.6%

O=C(O)c1ccc2c(c1)CC1(C2)Cc2ccccc2C1=O (stereo unspecified)
inactive: [1] -16.4% | [2] -4.9% | [3] -8.2% | [4] -14.2% | [5] 6.15% | [6] -2.75%

CN(C)C1Cc2ccccc2C1OC(=O)c1ccccc1 (stereo unspecified)
inactive: [1] 27% | [2] 20.2% | [3] 11% | [4] 22.1% | [5] 14.6% | [6] 37.1%

COC(=O)/C=C/c1ccc([N+](=O)[O-])cc1
inactive: [1] -6.3% | [2] -2.5% | [3] 20.9% | [4] -24% | [5] 8.15% | [6] -18.2%
